ALOX15 inhib = inhibitors of human 15-lipoxygenase (ALOX15) | Potency, µM (series often up to 57.1 µM), inactives show at the highest dose activity change, negative = inhibition, actives largely listed as inhibitors | 74,000 tested, 1.4% active | AID 887 | P16050 | purified 15hLO-1, xylenol orange hydroperoxide absorbance; also: nearly all actives have a fitted effect of over 55% in size
Target sequence (P16050 whole entry, looked up): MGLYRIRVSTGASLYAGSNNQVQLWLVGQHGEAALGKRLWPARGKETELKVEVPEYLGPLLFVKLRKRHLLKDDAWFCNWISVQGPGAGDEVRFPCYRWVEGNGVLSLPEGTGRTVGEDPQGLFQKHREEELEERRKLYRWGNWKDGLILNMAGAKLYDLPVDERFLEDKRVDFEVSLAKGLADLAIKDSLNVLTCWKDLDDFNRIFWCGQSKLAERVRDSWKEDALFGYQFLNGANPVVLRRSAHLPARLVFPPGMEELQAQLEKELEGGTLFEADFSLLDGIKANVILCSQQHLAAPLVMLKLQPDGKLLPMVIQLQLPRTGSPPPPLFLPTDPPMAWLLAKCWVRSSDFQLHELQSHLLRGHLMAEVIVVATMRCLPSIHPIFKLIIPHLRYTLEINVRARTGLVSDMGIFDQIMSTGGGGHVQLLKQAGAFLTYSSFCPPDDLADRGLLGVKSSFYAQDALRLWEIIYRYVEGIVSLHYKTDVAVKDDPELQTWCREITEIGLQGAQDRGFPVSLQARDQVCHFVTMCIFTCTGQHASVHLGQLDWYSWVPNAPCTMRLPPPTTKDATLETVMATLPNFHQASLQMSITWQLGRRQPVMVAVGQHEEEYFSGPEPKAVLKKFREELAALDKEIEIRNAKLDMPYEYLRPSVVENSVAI
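Hydroperoxide formed from arachidonic acid (50 uM) by purified human 15hLO-1 (40 nM) oxidizes ferrous iron, and the ferric-xylenol orange complex is read at 573 versus 405 nm. Compounds were preincubated 15 min; reaction ran 6 min at room temperature.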
HADH2 inh = inhibitors of human HADH2 dehydrogenase; Q99714; recombinant HADH2, NADH fluorescence, beta-hydroxybutyryl-CoA; Potency, µM (titrated, usually from 57.1 µM), for the others: at the top dose activity change, negative = inhibition, hits mostly inhibitors; 73,000 tested, 3.4% active; AID 886; also: nearly all actives have a fitted effect of over 60% in size
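E. coli-expressed His-tagged HADH2 tested at 20 nM in alkaline Tris buffer (pH 9.0); oxidation of 90 uM beta-hydroxybutyryl-CoA with 1 mM NAD+ tracked fluorimetrically for 4 min.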
PK Bst = modulators of Bacillus stearothermophilus pyruvate kinase | purified pyruvate kinase, luminescence ATP production; ribose 5-phosphate activator present at AC10 | Potency, µM | 51,000 tested, 1.2% active; in the data active = potency below about 11 µM; inconclusive = mostly about 12 µM to 25 µM;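 the screen sought inhibitors and activators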;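 also: scaled between full activation by ribose 5 phosphate and full inhibition by luteolin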
ERK AVP block = blocks ERK signaling stimulated by vasopressin; HEK293-V1b, vasopressin-stimulated pERK AlphaScreen; Potency, µM (titrated, usually from 57.5 µM), without a hit: top-dose activity, negative = inhibition, usual class: inhibitors; 72,000 tested, 0.99% active; AID 995; also: nearly all actives have a fitted effect of over 55% in size
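V1b-HEK293 cells; cpd 30 min 37C; 25 nM vasopressin 5 min; lyse 10 min; AlphaScreen beads 5 hr RT. Normalized to DMSO basal and 25 nM vasopressin; AC50 by Hill fit.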
HSD17B inh = blocks hydroxysteroid 17-beta dehydrogenase activity. Potency, µM (doses to about 57.1 µM), without a hit: at the top dose activity change, negative = inhibition, hits mostly inhibitors. AID 893. recombinant HSD17B10, NADH fluorescence kinetic. Q99714. 75,000 tested, 7.6% active;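 also: the protocol describes HADH2 (HSD17B10) and not the HSD17B4 of the title; nearly all actives have a fitted effect of over 70% in size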
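Enzyme plus compound, 15 min room temperature; substrate mix added (NAD+ 1 mM, beta-hydroxybutyryl-CoA 90 uM final); plates read kinetically for NADH fluorescence. HADH2 was His-tagged, E. coli-derived, 20 nM.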
Luciferase inh = blocks Photinus pyralis firefly luciferase activity. P08659. purified firefly luciferase, luminescence, 8 min. Potency, µM (doses to about 57.1 µM), without a hit: at the highest dose activity change, negative = inhibition, actives largely listed as inhibitors. 72,000 tested, 2.2% active. AID 411; also: nearly all actives have a fitted effect of over 40% in size
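Titration-based qHTS; buffer 50 mM imidazole pH 7.2, 50 mM KCl, 7 mM MgCl2, 10 uM ATP, 0.01% Tween 20, 0.05% BSA; luciferase/luciferin detector mix added after compound; 8 min, ambient; luminescence.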
An asterisk follows results filed as active; i = inactive; ? = inconclusive; nt = no result given; [ ] = another dose, or the depositor's remark. Compounds with a hit are over-represented: about 11% of the library has one in this group of screens. Unless noted, calls follow the shape of the dose curve; as a rule, active = well fitted curve in the direction sought with a large enough effect; inconclusive = small, poorly fitted or top-dose-only effect, or another doubt; inactive = no such curve, though single readings can be large; an effect the other way counts as inactive or inconclusive. Unless noted, % is scaled to controls: 0 for no effect and ±100 for the full control effect; potency is read from the fitted curve at half-maximal effect.

SMILES	ALOX15 inhib	HADH2 inh	PK Bst	ERK AVP block	HSD17B inh	Luciferase inh
CC1(C)Cc2c(c(N3CCOCC3)nc3sc(-c4ccc(C(=O)O)o4)c(N)c23)CO1	20µM*	i	>57	?	i	0%
N#C/C(=C(\O)C(=O)O)c1ccc(-c2cccc3ccccc23)cc1	-5%[11.4 µM]	2%[11.4 µM]	nt	3%[11.5 µM]	1%[11.4 µM]	1%[11.4 µM]
CCn1c(C(=O)Nc2ccsc2C(=O)OC)cc2sc(Cl)cc21	-1%	?	nt	49%	32µM*	3%
CCC1=C2CC[C@H]3C(=O)N(c4ccccc4)C(=O)[C@H]3[C@H]2[C@@]2(Cc3ccccc3)C(=NCc3ccccc3)OC(=O)N2C1=O	nt	nt	nt	-13%	2%	nt
CC1CCCN(S(=O)(=O)c2cc(Cl)ccc2Cl)C1 (stereo not given)	-5%	12%	i	10%	0%	0%
COC(=O)c1cc(=O)nc2sccn12	-1%	-7%	>57	9%	25µM*	3%
O=C(NC1CCCCC1)c1ccc(Cc2nc3ccccc3[nH]2)cc1	-4%	8%	nt	nt	10%	nt
COc1ccc(C(=O)N2CCC3(CCN(Cc4nccs4)CC3)CC2)cc1	7%	-2%	nt	-2%	4%	2%[11.4 µM]
COc1ccccc1-c1oc2ccccc2c(=O)c1O	-10%[25.6 µM]	nt	nt	-30%	?	nt
COc1cc2c(cc1OC)-c1nnc(-c3cccs3)n1C(C)(C)C2	-7%	37%	nt	?	32µM*	-7%
Cc1nc2ccc(NC(=O)N3CCCCC3)cc2s1	-2%	1%	>57	-3%	?	-10%
COc1ccc2cc(CN(C(=O)Nc3ccccc3OC)C3CCCC3)c(=O)[nH]c2c1	-16%	-6%	>57	-11%	-9%	1%
O=S(=O)(O)c1cc(O)c2c(O)c(N=Nc3cccc4ccccc34)c(S(=O)(=O)O)cc2c1	18%[11.4 µM]	-1%[11.4 µM]	nt	?	-8%[11.4 µM]	-25%[11.4 µM]
Cc1cccn2c(=O)c3cc(C#N)c(=N)n(Cc4ccncc4)c3nc12	nt	nt	>26	nt	nt	3%[25.5 µM]
COc1cc2cc(CN(CCCO)S(=O)(=O)c3ccccc3)c(=O)[nH]c2cc1OC	2%	57%	>57	18%	32µM*	2%
N=C1C(c2ccc(Br)cc2)=C(O)C2CCc3ccccc3N12 (stereo not given)	1%	-7%	3*	16%	1%	-1%
Oc1c(Cl)ccc(Cl)c1Cl	-2%	-25%	nt	-2%	-5%	nt
COc1ccc(OC)c2[nH]c(=O)c(CCNS(=O)(=O)c3ccc(Cl)cc3)cc12	-12%	4%	4.3*	6%	-28%	-2%
CCOC(=O)c1cnc(-n2nc(C)cc2C)nc1NCc1ccccc1	25%	15%	>57	?	25µM*	-4%
O=c1n(-c2ccccc2)c(=O)n2n1CC[C@H]1/C(=N\OC[C@@H](O)COCc3ccco3)[C@H]3O[C@@H]3[C@@H](O)[C@@H]12	3%[11.4 µM]	8%[11.4 µM]	nt	-3%[11.5 µM]	0%[11.4 µM]	-1%[11.4 µM]
CCCNC(=O)c1c(N)n(-c2cccc(OC)c2)c2nc3ccccc3nc12	-16%	106%	>57	-23%	32µM*	0%
CC(C)C[C@@H](CC(=O)N[C@H](CC(=O)N[C@@H]1CCCC[C@H]1C(=O)N[C@H](CC(=O)N[C@@H](CCC(=O)O)CC(=O)O)Cc1ccccc1)C(C)C)NC(=O)[C@@H]1CNCC[C@H]1N	nt	-14%	nt	nt	nt	nt
COc1cccc(-c2cc(C(F)(F)F)nc(N3CCOCC3)n2)c1	-11%	?	>57	119%	32µM*	1%
COC(=O)c1c(-c2cccnc2)csc1NC(=O)c1cc(C)on1	?	5µM*	?	-15%	25µM*	13µM*
CCC(C(=O)Nc1nccs1)c1ccccc1 (stereo not given)	7%[11.4 µM]	-1%[11.4 µM]	nt	24%	-5%	-3%
SMILES	ALOX15 inhib	HADH2 inh	PK Bst	ERK AVP block	HSD17B inh	Luciferase inh
CCOC(=O)CC(=O)CSc1nc2c(cc1C#N)CCCCC2	nt	nt	?	nt	nt	10µM*
COc1cc(C/C=C/c2ccccc2)c(OC)cc1O	?	nt	nt	13%	5%	nt
COc1ccc(C(=O)c2c[nH]c3ccccc23)cc1	-3%[11.4 µM]	-5%[11.4 µM]	nt	-25%	-2%	10µM*
CCCCc1nc2c(c3c1CC(C)OC3)CN(CCOc1ccccc1)CC2 (stereo not given)	2%[11.4 µM]	7%[11.4 µM]	nt	6%[11.5 µM]	1%[11.4 µM]	nt
CC(C)c1nnc(NC(=O)c2c(O)c3cccc4c3n(c2=O)CC4)s1	5%	-17%	>57	-5%	?	4%
COc1cc(C2C(C(=O)N3CCOCC3)=C(C)NC3=C2C(=O)CCC3)ccc1OC(C)=O (stereo not given)	8%	?	>57	7%	32µM*	0%
CC(C)CNc1nc(N)[nH]c(=O)c1NC=O	5%[11.4 µM]	-6%[11.4 µM]	nt	-4%[11.5 µM]	11%[11.4 µM]	2%[11.4 µM]
CCCc1cc(=O)oc2cc(C)cc(OCc3nn[nH]n3)c12	8%	32µM*	nt	-18%	32µM*	2%
COc1ccccc1-c1coc2cc(O)ccc2c1=O	-12%	nt	nt	0%	25µM*	nt
COc1ccc(C(=O)N2CCC3(CC2)CN(CC(C)C)C3)cc1	7%	-5%	nt	-9%	10%	0%[11.4 µM]
N#Cc1cccc(NC(=O)N2CC[C@@]3(CCCN(C(=O)c4ccco4)C3)C2)c1	2%	5%	nt	-28%	-6%	-1%[11.4 µM]
N=C(N)SCCCN	4%[11.4 µM]	5%[11.4 µM]	nt	2%[11.5 µM]	4%[11.4 µM]	2%[11.4 µM]
C=CCc1c(C)nc2c(C(=O)O)cnn2c1C	2%	-29%	>57	-5%	25µM*	1%
COc1ccc(O[C@H]2C=C[C@@H](c3ccccc3)O[C@H]2CO/N=C(/C)CCC(=O)OC[C@@H]2O[C@H](c3ccccc3)C=C[C@@H]2Oc2ccc(OC)cc2)cc1	1%[11.4 µM]	0%[11.4 µM]	nt	0%[11.5 µM]	1%[11.4 µM]	2%[11.4 µM]
Cc1csc(C(C#N)C(=O)c2cc3ccccc3o2)n1 (stereo not given)	-6%	2%	?	6%	-15%	13µM*
COc1ccccc1-c1coc2c(CN3CCN(C)CC3)c(O)ccc2c1=O	2%	16%	nt	-7%	32µM*	1%
COc1cc(C2c3[nH]c4ccccc4c3CC3C(=O)N4C(Cc5c([nH]c6ccccc56)C4c4cc(OC)c(OC)c(OC)c4)C(=O)N32)cc(OC)c1OC (stereo not given)	-22%[11.4 µM]	13%[11.4 µM]	nt	9%[11.5 µM]	-11%[11.4 µM]	nt
Cc1ccc2cc(C#N)c(N3CCCC3)nc2c1C	?	23%	nt	27%	25µM*	-2%
CC(=O)N1CCC2(CC1)CCN(c1ccccn1)CC2	6%	-7%	nt	-12%	32µM*	-1%[11.4 µM]
c1ccc(CCCNc2nnnc3ccccc23)cc1	6%[11.4 µM]	7%[11.4 µM]	nt	9%[11.5 µM]	7%[11.4 µM]	-1%[11.4 µM]
COC(=O)COc1ccc(S(=O)(=O)NCCC2=CCCCC2)cc1C	6.3µM*	-12%	>57	15%	11%	3%
COc1cc(C(=O)Nc2ccc3c(c2)OCCO3)c(-n2cnnn2)cc1OC	-17%	7%	>57	-14%	-3%	3%
C=C(Cl)COc1ccc2c(C)cc(=O)oc2c1	7%[11.4 µM]	?	nt	-17%	25µM*	0%
CC(=O)C(C)Oc1ccc2c3c(c(=O)oc2c1)CCCC3 (stereo not given)	-2%	?	nt	?	25µM*	-18%
Cc1ccc(S(=O)(=O)Oc2ccc(N=Nc3ccc(-c4ccc(N=Nc5c(O)ccc6cc(S(=O)(=O)O)cc(S(=O)(=O)O)c56)c(C)c4)cc3C)cc2)cc1	?	1.3µM*	nt	25µM*	25µM*	nt
O=c1c(-c2ccccc2)nc2cnc(Nc3ccccc3)nc2n1Cc1cccs1	-14%	8%	nt	20%	413%	-1%[11.4 µM]
